Results filed as inconclusive are left out. Active and inactive are the calls of the source. Rule for the calls, unless noted: active = hit-call score of the fitted dose curve at least 0.9, where 1 is the maximum; inactive = score below 0.9.
Tests used:
[1] = ACEA_ER_80hr: ACEA Biosciences xCELLigence Real-Time Cell Analysis on Estrogen Receptor Agonism for Proliferation (AID 2282667; active = hit-call score of the fitted dose curve at least 0.9, where 1 is the maximum); conditions: T47D proliferation, impedance (xCELLigence), 80 h
Method in brief: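 Real-time electrical impedance tracked growth of the human breast line T47D, with the 80 h post-dosing value used. Dosing spanned eight 1:4 steps down from a 100 uM final top concentration, run in duplicate.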

[2] = APR_HepG2_CellCycleArrest_24hr: Apredica 24-hour HepG2 Assay for Cell Cycle Arrest (AID 2282905); conditions: imaging, actives raise or lower the signal;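 note: cell cycle arrest scored as ratio of 2N to 4N nuclear DNA content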
Method in brief: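 Compounds at 0.39–200 uM (0.5% DMSO) for 24 h, then fixed and Hoechst 33342 stained. Cell-cycle analysis of nuclear DNA content by high-content imaging, fitted bidirectionally versus DMSO.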

[3] = APR_HepG2_NuclearSize_24hr: Apredica 24-hour HepG2 Assay for Nuclear Size (AID 2282907); conditions: high-content imaging, actives raise or lower the signal
Method in brief: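 HepG2 cells exposed 24 h to compounds at 0.39–200 uM (0.5% DMSO), fixed, Hoechst 33342 stained and imaged at 20x; nuclear diameter measured by automated image analysis, fitted bidirectionally against DMSO controls.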

[4] = APR_HepG2_CellLoss_24hr: Apredica 24-hour HepG2 Assay for Cell Loss (AID 2282908); conditions: high-content imaging;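 for AC50: fit in both directions so a hit may be cell loss or gain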
Method in brief: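 HepG2 cells exposed 24 hr to 0.39–200 uM compound in duplicate at 0.5% v/v final DMSO. Cells fixed in 3.7% formaldehyde and Hoechst 33342-stained. Cell number came from nuclear imaging at 20x. Bidirectional fit versus DMSO.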

[5] = APR_HepG2_MicrotubuleCSK_24hr: Apredica 24-hour HepG2 Assay for Microtubule CSK Stabilty (AID 2282909); conditions: HepG2 microtubule cytoskeleton imaging, actives raise or lower the signal
Method in brief: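 HepG2 cells were treated 24 hr with compound at 0.39–200 uM in duplicate (0.5% DMSO final), then fixed and permeabilized. Alpha-tubulin immunofluorescence was imaged by high-content microscopy, with bidirectional fitting against DMSO and taxol as positive control.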

[6] = APR_HepG2_MitoticArrest_24hr: Apredica 24-hour HepG2 Assay for Mitotic Arrest (AID 2282910); conditions: high-content imaging, actives raise or lower the signal
Method in brief: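 HepG2 cells, 24 h exposure at 0.39-200 uM (10 concentrations, duplicate, 0.5% DMSO). Fixed, stained for phospho-histone H3 with Hoechst; imaged by high-content microscopy, bidirectional fit versus DMSO.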

[7] = APR_HepG2_MitoMembPot_24hr: Apredica 24-hour HepG2 Assay for Mitochondrial Membrane Potential (AID 2282911); conditions: imaging, actives raise or lower the signal
Method in brief: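 Cells are dosed for 24 hr across 0.39 to 200 uM with solvent held at 0.5% DMSO. They are then stained with 250 nM MitoTracker Red CMXRos for 30 min, fixed in 3.7% formaldehyde and imaged.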

[8] = APR_HepG2_MitoMass_24hr: Apredica 24-hour HepG2 Assay for Mitochondrial Mass (AID 2282912); conditions: high-content imaging, actives raise or lower the signal
Method in brief: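 HepG2 cells exposed 24 hr to 0.39–200 uM compound, 0.5% v/v DMSO, in duplicate. Stained before fixation with 250 nM MitoTracker Red CMXRos for 30 min, then imaged at 20x with Hoechst nuclei. Fitted in both directions against DMSO.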

[9] = APR_HepG2_CellCycleArrest_72hr: Apredica 72-hour HepG2 Assay for Cell Cycle Arrest (AID 2282914); conditions: high-content imaging, actives raise or lower the signal
Method in brief: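 Read-out is Hoechst-stained nuclear DNA content measured by automated fluorescence imaging (20x, six images per well), fitted in both directions relative to DMSO. Human HepG2 liver cells received 0.39–200 uM compound for 72 hr at 0.5% v/v DMSO.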

[10] = APR_HepG2_CellLoss_72hr: Apredica 72-hour HepG2 Assay for Cell Loss (AID 2282915); conditions: high-content imaging
Method in brief: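 HepG2 cells exposed 72 h to compound at 0.39–200 uM (10 concentrations, duplicate) in 0.5% DMSO. Fixed with 3.7% formaldehyde and Hoechst 33342-stained. Imaged at 20x; nuclear count gives cell number, fitted bidirectionally versus DMSO.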

[11] = APR_HepG2_P-H2AX_72hr: Apredica 72-hour HepG2 Assay for H2AX Phosphorylation (AID 2282916); conditions: imaging, actives raise or lower the signal;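 note: phospho-histone H2A.x immunostain intensity per cell marking DNA damage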
Method in brief: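 HepG2 cells treated 72 h at 0.39–200 uM, 0.5% DMSO final, duplicates. Formaldehyde-fixed, Triton-permeabilised, immunostained for phospho-H2A.x with Hoechst; fluorescence imaged at 20x, bidirectional fit versus DMSO.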

[12] = APR_HepG2_MitoMembPot_72hr: Apredica 72-hour HepG2 Assay for Mitochondrial Membrane Potential (AID 2282917); conditions: imaging, actives raise or lower the signal
Method in brief: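 HepG2 cells dosed 72 hr with compound at 0.39–200 uM in duplicate, 0.5% v/v DMSO final. Mitochondria stained with 250 nM MitoTracker Red CMXRos for 30 min before formaldehyde fixation, imaged by high-content fluorescence; bidirectional fit versus DMSO.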

[13] = APR_HepG2_MitoticArrest_72hr: Apredica 72-hour HepG2 Assay for Mitotic Arrest (AID 2282918); conditions: high-content imaging, actives raise or lower the signal
Method in brief: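 Read-out is phospho-histone H3 immunofluorescence with Hoechst nuclear segmentation, imaged at 20x. Human HepG2 liver cells received ten concentrations (0.39–200 uM, final DMSO 0.5% v/v) for 72 hr before fixation. Gain or loss of signal was fitted relative to DMSO.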

[14] = APR_HepG2_MicrotubuleCSK_72hr: Apredica 72-hour HepG2 Assay for Microtubule CSK Stabilty (AID 2282919); conditions: HepG2 microtubule cytoskeleton, high-content imaging, actives raise or lower the signal
Method in brief: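 HepG2 cells were exposed 72 hr to compound at 0.39–200 uM in duplicate (0.5% DMSO final), then fixed and permeabilized. Alpha-tubulin immunofluorescence was imaged by high-content microscopy, with bidirectional fitting against DMSO and taxol as positive control.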

[15] = APR_HepG2_P-H2AX_24hr: Apredica 24-hour HepG2 Assay for H2AX Phosphorylation (AID 2282920); conditions: high-content imaging, actives raise or lower the signal
Method in brief: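 HepG2, 24 hr, cpd 0.39–200 uM (10 conc, duplicate), DMSO 0.5% v/v final. Fix 3.7% formaldehyde, Triton X-100 permeabilize, anti-phospho-H2A.x 1:200 + Hoechst 2 ug/mL. Imaged, bidirectional fit vs DMSO.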

[16] = APR_HepG2_StressKinase_72hr: Apredica 72-hour HepG2 Assay for Stress Kinase (AID 2282921); conditions: HepG2 stress kinase (phospho-c-Jun) imaging, actives raise or lower the signal
Method in brief: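 HepG2 cells treated 72 hr with 0.39–200 uM compound, 0.5% v/v DMSO, duplicate wells. After formaldehyde fixation and Triton permeabilization, stained with anti-phospho-c-Jun (1:500) and Cy3 secondary, imaged at 20x. Fitted in both directions against DMSO.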

[17] = APR_HepG2_StressKinase_24hr: Apredica 24-hour HepG2 Assay for Stress Kinase (AID 2282922); conditions: HepG2 stress kinase (phospho-c-Jun) imaging, actives raise or lower the signal
Method in brief: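 HepG2 cells exposed 24 h to 0.39–200 uM compound in duplicate (0.5% v/v DMSO final). Cells fixed in 3.7% formaldehyde, permeabilized and immunostained for phospho-c-Jun; read by high-content fluorescence imaging, fitted bidirectionally against DMSO.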

[18] = APR_HepG2_MitoMass_72hr: Apredica 72-hour HepG2 Assay for Mitochondrial Mass (AID 2282924); conditions: high-content imaging, actives raise or lower the signal;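 note: MitoTracker Red CMXRos stain intensity per cell imaged as mitochondrial mass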
Method in brief: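 HepG2 cells dosed 72 hr at 0.39–200 uM (0.5% DMSO), in duplicate. MitoTracker Red CMXRos 250 nM loaded 30 min before formaldehyde fixation; high-content fluorescence imaging, bidirectional fit versus DMSO.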

[19] = APR_HepG2_p53Act_24hr: Apredica 24-hour HepG2 Assay for p53 Activation (AID 2282913); conditions: high-content imaging, actives raise or lower the signal;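 note: p53 protein immunofluorescence averaged per cell in HepG2 with Hoechst nuclei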
Method in brief: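 Human HepG2 liver cells; 24 hr cpd treatment, 0.39–200 uM, 0.5% DMSO final. Fixed in 3.7% formaldehyde, permeabilized with 0.5% Triton X-100, stained with anti-p53/Cy5 plus Hoechst 33342. Six images per well at 20x; gain or loss vs DMSO.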

[20] = APR_HepG2_p53Act_72hr: Apredica 72-hour HepG2 Assay for p53 Activation (AID 2282923); conditions: high-content imaging, actives raise or lower the signal;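 note: average cellular p53 protein immunofluorescence intensity in HepG2 cells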
Method in brief: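 HepG2 cells exposed 72 h to 0.39–200 uM in 0.5% DMSO, duplicates. Fixed, permeabilized cells immunostained for p53 (Cy5) with Hoechst; imaged at 20x, fluorescence analyzed bidirectionally against DMSO.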

Measured: AC50

CCCCCCOC(=O)CC(CC(=O)OCCCCCC)(OC(=O)CCC)C(=O)OCCCCCC
active: [1] 50 µM
not listed: [19] | [20]
inactive: all other assays above

NNC(=O)c1ccncc1
not listed: [12] | [13] | [14] | [18]
inactive: all other assays above

O=S(=O)(O)CCC(F)(F)C(F)(F)C(F)(F)C(F)(F)C(F)(F)C(F)(F)F
inactive: [1]

Cc1nc(-c2ccccn2)ncc1C(=O)Nn1cc(C)c2cc(F)ccc21
active: [2] 99.5 µM | [4] 88.7 µM | [6] 101 µM | [7] 100 µM | [8] 108 µM | [9] 162 µM | [10] 55.3 µM | [13] 72.2 µM
not listed: [12] | [19] | [20]
inactive: all other assays above

OCCNCCO
not listed: [1] | [19] | [20]
inactive: all other assays above

CCCCCOC(C)=O
not listed: [1] | [12] | [19] | [20]
inactive: all other assays above

Cc1ccc(S(=O)(=O)NC(=O)NN2CCCCCC2)cc1
not listed: [1] | [19] | [20]
inactive: all other assays above

O=c1[nH]cnc2c1ncn2[C@H]1CC[C@@H](CO)O1
active: [7] 0.039 µM
not listed: [1] | [12] | [19] | [20]
inactive: all other assays above

CCCCC(CC)C(=O)OCCOCCOCCOC(=O)C(CC)CCCC (centres undefined)
active: [9] 79.2 µM | [10] 89.8 µM | [13] 91.2 µM
not listed: [1]
inactive: all other assays above

CNC(C)=O
not listed: [1] | [19] | [20]
inactive: all other assays above

c1ccc(C(O[C@@H]2CCCN(CCc3ccc4c(c3)OCO4)C2)c2ccccc2)cc1
inactive: [3] | [7] | [9] | [14] | [17]
active: [2] 83.5 µM | [4] 99.9 µM | [5] 88.3 µM | [6] 96.3 µM | [8] 100 µM | [19] 103 µM | [10] 98.3 µM | [11] 96 µM | [13] 57.8 µM | [15] 103 µM | [16] 100 µM | [20] 63.3 µM | [18] 99.7 µM

CCn1nc(C)c2c1C(=O)NCC(c1ccc(O)cc1)=N2
not listed: [1] | [12]
inactive: all other assays above

C=CCc1cc(S(=O)(=O)c2ccc(O)c(CC=C)c2)ccc1O
inactive: [3] | [5] | [7] | [12] | [14] | [16] | [17]
active: [2] 32 µM | [4] 97.8 µM | [6] 51.5 µM | [8] 52.7 µM | [9] 33.7 µM | [10] 73.2 µM | [11] 53.2 µM | [13] 71.3 µM | [15] 77.5 µM | [18] 58.5 µM

CC(C)c1nnc2ccc(-c3ocnc3-c3cc(F)ccc3F)cn12
active: [7] 0.0586 µM
not listed: [1] | [2] | [3] | [5] | [9] | [12] | [14]
inactive: all other assays above

CCCCCCCC1CCC(=O)O1 (centres undefined)
not listed: [2] | [3] | [5] | [9] | [12] | [14]
inactive: all other assays above
